Measurements from PubChem BioAssay (Tox21).
Inconclusive results are not listed. Values without a mark were called inactive. Calls of active or inactive are those of the source. Calls follow the shape of the dose curve; as a rule, active = well fitted cell-killing curve with a large enough effect in the repeat runs; inconclusive = weak or mixed curves, or effect the other way; inactive = flat fitted curve, though single readings scatter.

Test: cAMP Responsive Elements (CRE) small molecule antagonists, cell-based qHTS assay: qHTS cell viability counter screen (AID 2060913); also: nearly all actives have a fitted effect of over 40% in size
Settings: CRE-bla HEK293T viability, CellTiter-Glo luminescence, 5 h; series mostly up to 92.4 µM; viability change, negative = cytotoxic: at the top concentration
Method in brief: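 CRE-bla HEK293T cells (2,000/well, 18 h) given compound plus NKH477 0.25 uM final for 3 h at 37C; viability counter-screen by CellTiter-Glo luminescence in same wells after 30 min.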
% is scaled to controls: 0 for no effect and ±100 for the full control effect; potency is read from the fitted curve at half-maximal effect.

Going from CO[Si](CCCn1c(=O)n(CCC[Si](OC)(OC)OC)c(=O)n(CCC[Si](OC)(OC)OC)c1=O)(OC)OC to CCCCCC[C@@H](CCC)C(=O)O, the “viability change, negative = cytotoxic” value rises from 2.19% [at 42.5 µM] to 8.25% [at 42.5 µM].

Going from CC(=O)Oc1ccc(C2(c3ccc(OC(C)=O)cc3)Oc3ccccc3NC2=O)cc1 to CCN(CC)CCOc1ccc(Cc2ccccc2)cc1, the “viability change, negative = cytotoxic” value falls from 7.57% [at 42.5 µM] to -12.8% [at 42.5 µM].

Compared with CC(=O)OCC(=O)[C@@]1(O)[C@H](C)C[C@H]2[C@@H]3CCC4=CC(=O)C=C[C@]4(C)[C@@]3(F)[C@@H](O)C[C@@]21C, CCC(=O)Oc1ccc2c(c1)CC[C@@H]1[C@@H]2CC[C@@]2(C)[C@H]1C[C@@H](OC(=O)CC)[C@@H]2OC(=O)CC is higher in “viability change, negative = cytotoxic” value: 3.13% [at 42.5 µM] for the first, 4.7% [at 42.5 µM] for the second.

Going from CC(C)[N+](C)(C)CC(O)COc1cccc2ccccc12 (stereo not given) to CC(C)C(=O)c1c(C(C)C)nn2ccccc12, the “viability change, negative = cytotoxic” value falls from 0.543% [at 42.5 µM] to -0.393% [at 42.5 µM].

Going from CC1(C)S[C@@H]2[C@H](NC(=O)C(C(=O)O)c3ccccc3)C(=O)N2[C@H]1C(=O)O (stereo not given in full) to O=C(O)[C@H](O)c1ccccc1, the “viability change, negative = cytotoxic” value falls from -0.289% [at 42.5 µM] to -4.78% [at 42.5 µM].

Compared with c1ccc(-c2nc[nH]c2-c2ccccc2)cc1, O=C(O)c1ccccc1-c1ccc(C(F)(F)F)cc1 is higher in “viability change, negative = cytotoxic” value: -1.97% [at 42.5 µM] for the first, 0.598% [at 42.5 µM] for the second.

Going from O=S(=O)(O)c1ccc(Nc2nc(Nc3ccc(/C=C/c4ccc(Nc5nc(Nc6ccc(S(=O)(=O)O)cc6)nc(N(CCO)CCO)n5)cc4S(=O)(=O)O)c(S(=O)(=O)O)c3)nc(N(CCO)CCO)n2)cc1 to O=C(NCCCN1CCOCC1)c1ccc(Cl)cc1, the “viability change, negative = cytotoxic” value rises from 9.3% [at 42.5 µM] to 11.2% [at 42.5 µM].

Compared with O=C(NO)C1(NS(=O)(=O)c2ccc(Oc3ccc(F)cc3)cc2)CCOCC1, O=C(/C=C/c1ccccc1)OC/C=C/c1ccccc1 is higher in “viability change, negative = cytotoxic” value: -3.61% for the first, -2.52% for the second.

First: OCCNCc1ccccc1
Second: COC(Cc1ccccc1)OC
The “viability change, negative = cytotoxic” value of the first is lower: -4.26% for the first, 8.45% for the second.

Going from O=C(O)c1ccncc1 to Cc1c(C(=O)O)cccc1[N+](=O)[O-], the “viability change, negative = cytotoxic” value falls from -5.68% to -12.4%.

Going from NCCCN1CCOCC1 to CC(C)CCCCCOC(=O)CCS, the “viability change, negative = cytotoxic” value falls from 0.401% to -0.039%.

First: O=C(N[C@H](CO)[C@H](O)c1ccc([N+](=O)[O-])cc1)C(Cl)Cl
Second: Nc1ccc([N+](=O)[O-])cc1O
The “viability change, negative = cytotoxic” value of the first is lower: 7.34% for the first, 16.8% for the second.

Going from CC1=Nc2ccc3ccccc3c2C1(C)C to CN(C)N=Nc1ccccc1, the “viability change, negative = cytotoxic” value falls from -3.1% to -4.53%.

Going from CCSC(=O)N(CC(C)C)CC(C)C to CCOC(=O)C(C)O (stereo not given), the “viability change, negative = cytotoxic” value falls from 7.91% to 4.24%.

Going from CC(S)C(C)S (stereo not given) to CC(C)(C)C1=CC(=O)C=C(C(C)(C)C)C1=O, the “viability change, negative = cytotoxic” value falls from -3.16% to -3.69%.

Compared with O=C(O)CC(C(=O)O)S(=O)(=O)O (stereo not given), C[n+]1ccn(Cc2ccccc2)c1 is lower in “viability change, negative = cytotoxic” value: 1.32% for the first, -13.6% for the second.

For C=C(C)C1CC=C(C)CC1 (stereo not given), the Potency was “inactive”.
In the case of O=[N+]([O-])c1ccccc1C(F)(F)F, the Potency is reported as “inactive”.
With CCN(CC)CCOc1ccc(C(O)(Cc2ccc(Cl)cc2)c2ccc(C)cc2)cc1 (stereo not given) the Potency was 26.6 µM (active).
For CC1(C)[C@@H]2CC[C@@]1(C)C(=O)C2, the Potency was “inactive”.
In the case of Brc1cc(Oc2cc(Br)c(Br)c(Br)c2Br)c(Br)c(Br)c1Br, the Potency is reported as “inactive”.
For CN(C)/N=N/c1nc[nH]c1C(N)=O, the Potency was “inactive”.
For Nc1ccc(S(=O)(=O)c2ccc(N)cc2)cc1, the Potency was “inactive”.

With CC(NN)c1ccccc1 (stereo not given) the viability change, negative = cytotoxic was -0.733% [at 18.9 µM].
